# Most compounds without a hit are left out; they make up all but 7.4% or so of the library.
# SMN2 splice up = enhancers of SMN2 splice variant expression. 210,000 compounds, 2.8% hits. Potency, µM (top dose mostly 46.1 µM), for inactives: at the highest dose activity change, positive = activation, usual class: activators. AID 1458. HEK293 SMN2-luciferase splicing reporter, luminescence, 30-36 h; further: % of control where 0% means no effect; nearly all actives have a fitted effect of over 55% in size
#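 qHTS luciferase splicing reporter: luminescence rises when SMN2 exon 7 is included in transfected HEK293 cells. Compound exposure lasted 30-36 h at 37C, with 4.5 mM final sodium butyrate as control, followed by a ONE-Glo read.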
# FLuc modulator = counter-screen for miR-21 project: firefly luciferase inhibitors or activators | P08659 | Potency, µM (series often up to 57.5 µM), inactives show at the top dose activity change, negative = inhibition, most hits filed as inhibitors | 360,000 compounds, 6.9% hits | purified FLuc, Km substrates, luminescence inhibition | AID 588342;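 further: plate controls were vehicle for no effect and reference inhibitor for full effect; nearly all actives have a fitted effect of over 55% in size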
# Target sequence (P08659 whole entry, looked up): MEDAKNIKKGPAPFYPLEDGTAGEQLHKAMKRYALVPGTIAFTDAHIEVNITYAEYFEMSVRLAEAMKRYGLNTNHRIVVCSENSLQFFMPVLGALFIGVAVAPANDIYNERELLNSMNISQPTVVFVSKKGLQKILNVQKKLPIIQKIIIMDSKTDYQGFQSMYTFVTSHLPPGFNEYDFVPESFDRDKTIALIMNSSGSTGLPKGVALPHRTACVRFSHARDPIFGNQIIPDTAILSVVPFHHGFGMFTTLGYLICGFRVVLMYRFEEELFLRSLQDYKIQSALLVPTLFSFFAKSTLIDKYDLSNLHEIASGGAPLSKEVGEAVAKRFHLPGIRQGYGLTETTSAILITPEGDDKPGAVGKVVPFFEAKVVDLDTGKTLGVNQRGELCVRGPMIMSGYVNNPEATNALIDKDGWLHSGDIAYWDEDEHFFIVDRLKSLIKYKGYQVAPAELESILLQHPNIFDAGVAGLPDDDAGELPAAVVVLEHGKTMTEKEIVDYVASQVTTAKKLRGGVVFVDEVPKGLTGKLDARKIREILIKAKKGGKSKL
#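 Purified P. pyralis luciferase (10nM final) with 10uM D-luciferin and 10uM ATP (Km levels) in 50mM Tris acetate pH 7.5, 10mM Mg acetate, 0.01% Tween-20, 0.05% BSA; qHTS 6-point titration, ~60 µM downward; luminescence read.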
# NPC1 prom act = NPC1 promoter activation; Huh7 NPC1 promoter luciferase reporter, 24 h; Potency, µM (series often up to 9.22 µM), without a hit: top-dose activation, usual class: activators; 320,000 compounds, 2.4% hits; AID 485313; further: % of control where 0% means no effect; nearly all actives have a fitted effect of over 60% in size
#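 NPC1 promoter–luciferase Huh7 cells; 24 h compound; luminescence.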
# ELG1 genotoxic = genotoxicity induction in ELG1-luciferase HEK293T cells | 330,000 compounds, 1.3% hits | AID 504466 | Potency, µM (titrated, usually from 46 µM), for inactives: at the top dose activity change, positive = activation, usual class: activators | HEK293T ELG1-luciferase reporter, luminescence, 16 h; further: % of control where 0% means no effect; nearly all actives have a fitted effect of over 60% in size
#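 HEK293T cells expressing luciferase-tagged ELG1 were treated with compound or DMSO for 16 hr at 37°C. Luciferase activity was then read after 30 min with ONE-Glo at room temperature; rising signal flags genetic stress.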
# Rab9 prom act = Rab9 promoter activation; Potency, µM (highest dose often 9.22 µM), for the others: at the top dose activation, negative = inhibition, most hits filed as activators; AID 485297; Huh7 Rab9 promoter-luciferase reporter, luminescence, 24 h; 320,000 compounds, 2.8% hits; further: % of control where 0% means no effect; nearly all actives have a fitted effect of over 60% in size
#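 Luminescence read-out: Huh7 cells stably expressing Rab9-luciferase, treated 24 h with compound at 37 °C, then lysed with luciferase reagent for 10 min at ambient before reading.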
# Starred values were filed as active, the others as inactive; ? = inconclusive; . = no result given; ! = not confirmed by another sample; [ ] = dose if it differs, or a comment. The call rests on the fitted dose curve; in most records, active means well fitted curve in the direction sought with a large enough effect; inconclusive means small, poorly fitted or top-dose-only effect, or another doubt; inactive means no such curve, though single readings can be large; an effect the other way counts as inactive or inconclusive. Potency means the concentration at half of the fitted maximal effect.
SMILES,SMN2 splice up,FLuc modulator,NPC1 prom act,ELG1 genotoxic,Rab9 prom act
C/C(=N\Nc1ccc(Cl)c(C(=O)O)c1)c1cccc2ccccc12,.,?,4%,27%,16%
Cc1cccc(-c2noc(CSc3nc(-c4ccc(F)cc4)cc(=O)[nH]3)n2)c1,.,-17%,.,.,.
Cc1ccc(C(=O)Nc2ccc(Br)cc2)cc1S(=O)(=O)NCc1ccccc1,-44%,-13%,.,.,.
Cc1cc(Nc2ccccc2)n(-c2nc3ccccc3[nH]2)n1,6%,?,-1%,-2%,-12%
O=[N+]([O-])c1ccc(N/N=C/c2c[nH]c3ccccc23)cc1,-10%,?,-2%,15%,-2%
O=c1oc2ccc(Br)cc2cc1-c1nc(-c2ccccc2)no1,12%,-1%,.,.,.
CN(c1ccccc1)S(=O)(=O)c1nnc(NC(=O)COc2ccccc2F)s1,.,-1%,-6%,-4%,-2%
COc1ccc(C2c3cccn3CCN2S(=O)(=O)c2ccc([N+](=O)[O-])cc2)cc1 (configuration not stated),.,-2%,.,.,.
CC(=O)c1cnc(Nc2ccc(C)cc2)s1,?,?,23%,?,?
Cc1cccn2c(=O)c(C(=O)N3CCN(c4ccccc4)CC3)cnc12,.,1%,.,.,.
COc1cc(NC(=O)c2csc3c2CCCC3)ncn1,13µM*,3.4µM*,3.5µM*,4.1µM*,3.5µM*
COc1cc(Cl)c(NS(=O)(=O)c2ccc3[nH]c(=O)ccc3c2)c(OC)c1,.,-3%,.,.,.
Cn1c(/N=C/c2ccc3c(c2)OCO3)nc2ccccc21,-3%,0.24µM*,-4%,2%,-3%
Clc1ccc(Sc2cnc3ccccc3n2)cc1,-6%,15µM*,.,.,.
Cc1cc(C(=O)COc2ncnc3sccc23)c(C)n1C,11µM*,17µM*,?,18µM*,?
Cc1ccnc(NC(=O)Cc2ccc(-c3ccccc3)cc2)c1,.,11µM*,-4%,2.3µM*,-37%
COc1ccc(NC(=O)CSc2ccccc2)c([N+](=O)[O-])c1,?,27µM*,?,?,?
COC(=O)C1=C(C(=O)OC)[C@@H]2N(C)c3ccccc3[C@@]23C[C@@H](C(=O)OC)N(S(=O)(=O)c2ccc(C(F)(F)F)cc2)C3=N1,5%[9.22 µM],.,.,.,.
CCOc1ccc(CNC(=O)CSc2nnc(C)c3c(C)n(-c4ccc(Cl)cc4)nc23)cc1,.,1%,.,.,.
Cc1nnsc1C(=O)N/N=C/c1ccccc1,19%,-6%,1%,1%,-2%
CCCSc1nc(N)nc(-c2cccs2)c1C#N,17%,21µM*,3%,14%,16%
c1ccc(CNc2ncnc3c2cnn3Cc2ccccc2)cc1,11µM*,6%,-23%,1%,-7%
Cc1ccc(-c2cc(C(=O)Nc3cnn(C(C)C)c3)no2)cc1,.,?,13%,-1%,9%
CCN(C(=O)C(=O)Nc1ccc2nc3n(c(=O)c2c1)CCCCC3)c1ccc(F)cc1,9%,3%,.,.,.
Cc1cccc(Cc2nnc(CCC(=O)N(C)CCc3ccccc3)o2)c1,.,7.6µM*,3.5µM*,18µM*,4µM*
SMILES,SMN2 splice up,FLuc modulator,NPC1 prom act,ELG1 genotoxic,Rab9 prom act
Cc1ccccc1CN1C2=NCCN2C(=O)C2=C1CCN(Cc1ccccc1)C2,-35%[9.22 µM],.,.,.,.
COc1ccccc1C(=O)n1nc(-c2ccccc2)nc1NCc1ccc(Cl)cc1,-1%,-2%,.,.,.
CCOc1ccc(CCNC(=O)c2ccc(Cn3c(=O)c4cccn4c4cccnc43)cc2)cc1,.,-5%,.,.,.
O=C(Nc1ccccc1)N1CCC(c2ccccc2)C1 (configuration not stated),18µM*,12µM*,1.6µM*,?,1.8µM*
COc1cccc(CNC(=O)CN2C(=O)CSc3c2c(C)nn3-c2ccccc2)c1OC,.,2%,.,.,.
Cc1ccc2c(Cl)c(C(=O)Nc3ccc4c(c3)OCO4)sc2c1,?,-28%,?,18%,2µM*
CCN(CC)CCCNC(=O)CCCn1c(=O)[nH]c2ccc(Br)cc2c1=O,6%,-2%,.,.,.
Cc1ccc(C(=O)OCc2cc(=O)n3nc(CC(C)C)sc3n2)cc1,.,-6%,.,.,.
CCc1ccc(OC(=O)c2ccn(CC)n2)cc1,3%,15µM*,0%,3%,3%
COc1ccc2c(c1)O[C@@H](c1cccc(C(F)(F)F)c1)[C@H](OC(=O)NCc1ccc3c(c1)OCO3)C2=O,-5%,.,.,.,.
CCCOc1ccc(-c2csc(N)n2)cc1[N+](=O)[O-],11µM*,11µM*,?,?,2.8µM*
COc1cc(N/N=C(\C)c2ccc(N)cc2)nc(-c2ccccc2)n1,9%,15µM*,7%,-5%,28%
CC(C)Cc1nn2c(=O)cc(COC(=O)c3cccc(NC(=O)CCc4ccccc4)c3)nc2s1,.,0%,.,.,.
Cc1cc(=O)oc(C)c1C(=O)OCC(=O)c1ccccc1,-8%,?,10%,2%,7%
O=C(Nc1ccc(Cl)c(Cl)c1)Nc1ccc(Br)cc1F,-22%,-16%,-1%,-2%,0%
COc1ncnc2sc(-c3ccccc3)cc12,?,12µM*,?,?,3.2µM*
Cc1cc(C2=NNC(=Nc3ccccc3)SC2)c(C)n1C,?,11µM*,3.2µM*,?,1.4µM*
O=C1CCCC/C1=C\Nc1ccc(O)cc1,?,?,11%,?,15%
CCC(CC)C(=O)Nc1ccc(OCc2cc(=O)n3c4c(sc3n2)CCCC4)cc1,-11%,-8%,.,.,.
c1ccc(C2=Nn3c(nnc3-c3cc(-c4ccccc4)n[nH]3)SC2)cc1,?,.,8%,?,4%
O=C(NCCO)c1cc2c(s1)CCC2,17%,0%,-6%,-1%,-10%
N#C/C(=C\c1ccc(F)cc1)C(=O)NCC1CCCO1 (configuration not stated),-8%,3%,.,.,.
CCOC(=O)C(CC)Sc1ccc2nnc(CCNS(=O)(=O)c3ccc(C)cc3)n2n1 (configuration not stated),.,-2%,.,.,.
CC(C)c1ccc(NC(=O)COc2ccccc2)cc1,.,17µM*,?,?,?
Cc1cc(N2Cc3ccccc3C2)ccc1C=O,.,6.7µM*,?,5.8µM*,0.32µM*
SMILES,SMN2 splice up,FLuc modulator,NPC1 prom act,ELG1 genotoxic,Rab9 prom act
O=C1/C(=C/c2ccccc2)Oc2cc(OC(=O)N3CCOCC3)ccc21,?,13µM*,?,9%,20%
CN(c1ccccc1)S(=O)(=O)c1nnc(NC(=O)COc2ccccc2)s1,.,0.43µM*!,3%,-2%,-2%
COc1ccc(NC(=O)CSC2=Nc3ccccc3C3=NC(Cc4ccccc4)C(=O)N23)cc1 (configuration not stated),.,-2%,.,.,.
O=C(c1ccco1)N1CCN(c2nc3ccsc3c(=O)s2)CC1,23%,-17%,1%,16%,18%
Cc1ccc(C)c(C(=O)COC(=O)CCN2C(=O)C3C4CCC(C4)C3C2=O)c1 (configuration not stated),.,12µM*,-5%,2%,2%
COc1ccc(/C=N/Nc2ncnc3scc(-c4ccccc4)c23)cc1OC,2%,?,-2%,-9%,7%
COc1ccccc1/C=C/C=N/NC(=O)Cc1cccn1C,?,?,11%,15%,4%

# Screens from PubChem.
